Screening results (PubChem BioAssay)
S16 F2sN tox: toxic to S16 Pmp22-F2sN Schwann cells; S16 Pmp22-F2sN Schwann cells viability, CellTiter-Glo, 24 h; 0.48% of 43,000 active; AID 1508642; Potency, µM (series often up to 57.5 µM), for the others: at the highest dose activity change, negative = cytotoxicity, actives largely listed as cytotoxic; note: nearly all actives have a fitted effect of over 65% in size
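Luminescence from CellTiter-Glo, read by CCD camera after a 15 min room-temperature incubation, served as the viability signal. Reporter Schwann cells (S16 Pmp22-F2sN) had been treated with pin-transferred compounds for 24 h at 37C.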
p53null 32C kill: p53 null cell cytotoxicity, permissive temperature. H1299-neo p53 null cells, ATP luminescence, 24 h, 32C. Potency, µM (highest dose often 46.1 µM), for inactives: at the highest dose activity change, negative = cytotoxicity, most hits filed as cytotoxic. 0.62% of 55,000 active. AID 903;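 note: 0% = DMSO only and -100% = full killing by 100 µM tamoxifen; nearly all actives have a fitted effect of over 55% in size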
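We seeded p53-null H1299-neo cells, incubated them overnight at 37C, and added compounds across a range up to 46 uM. After 24 hours at 32C, ATP reagent was applied for 20 min at room temperature and luminescence recorded.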
pS6 MEF inh: reduces mTORC1 signaling in Tsc2 and p53 null MEF cells | Tsc2-/- p53-/- MEF, phospho-rpS6 immunofluorescence/PI, 24 h | 0.78% of 44,000 active | Potency, µM (series often up to 38.3 µM), inactives show at the top dose activity change, negative = inhibition, actives largely listed as inhibitors;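 note: plate controls were DMSO for no effect and rapamycin for full effect; nearly all actives have a fitted effect of over 50% in size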
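Tsc2-/-, p53-/- mouse embryonic fibroblasts (empty-vector line) exposed to compound 24 hrs at 37 C, fixed, immunostained for phospho-rpS6 and counterstained with propidium iodide. Acumen laser scanning gives % positive cells from Alexa 488/PI ratio, thresholded using 7.5 nM rapamycin; PI count gives viability.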
PMP22 txn: PMP22 gene transcription modulation; Potency, µM (series often up to 57.5 µM), for inactives: at the top dose activity change, negative = inhibition, usual class: inhibitors; AID 1508649; 2% of 43,000 active; S16 Pmp22-F2sN Schwann cells (luciferase reporters placed in the Pmp22 gene), FLuc/NLuc coincidence luminescence, 24 h; active = clear falling dose curves in both reporters; inconclusive = both reporters move, but less clearly or upward; inactive = either reporter flat; the % is the NLuc reporter signal
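Schwann cells carrying the coincidence reporter were exposed to library compounds for 24 h at 37C, then lysed and read for FLuc and, after quenching, NLuc luminescence on a CCD imager.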
p53null 39C kill: kills p53 null cells at the nonpermissive temperature; H1299 p53-null (neo) cells, 39C, ATPlite viability, 24 h; Potency, µM (doses to about 46.1 µM), inactives show at the highest dose activity, negative = cell killing, most hits filed as cytotoxic; 0.97% of 55,000 active; AID 904;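 note: 0% = DMSO only and -100% = full killing by 100 µM tamoxifen; nearly all actives have a fitted effect of over 50% in size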
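H1299 lung cancer cells, p53-null (H1299-neo) or expressing p53 A138V (H1299-p53A138V), were plated overnight at 37C, then exposed to compounds at up to 46 uM for 24 hr at 39C. Viability was read by ATP-based luminescence.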
An asterisk follows results filed as active; ? = inconclusive; nt = no result shown; [ ] = dose if it differs, or a comment. Sampled rows, rich in hits. Any-hit rate of the full collection: about 3.2%. Unless noted, calls come from the whole dose curve; as a rule, active = well fitted curve in the direction sought with a large enough effect; inconclusive = small, poorly fitted or top-dose-only effect, or another doubt; inactive = no such curve, though single readings can be large; an effect the other way counts as inactive or inconclusive. Unless noted, % is set by controls: 0 for no effect and ±100 for the full control effect; potency is the fitted concentration of half-maximal effect.

SMILES	S16 F2sN tox	p53null 32C kill	pS6 MEF inh	PMP22 txn	p53null 39C kill
O=C(O)CCSc1nnc(-c2ccc(Cl)cc2Cl)o1	-3.3%	?	2.2%	?	?
COc1ccc(NC(=O)C2=CC(c3ccc4c(c3)OCO4)=NS(=O)(=O)N2C)cc1OC	1.8%	-1.4%	-1.8%	-1.8%	5.1%
Cc1ccc(-c2nnc(Nc3ccc(C(=O)N(C)C)cc3)c3ccccc23)cc1S(=O)(=O)NCC1CCCO1 (configuration not stated)	nt	-13.2%	nt	nt	4.1%
O=C(Cc1ccc(Cl)cc1)Nc1ccc2nn(-c3ccccc3)nc2c1	20.0%	-3.5%	-4.8%	?	-3.1%
CCc1ccc(-n2nc(CO)c(C(=O)NC)n2)cc1	0.2%	?	3.7%	-0.8%	20µM*
CC(CNC(=O)CCn1c(=O)c2cccn2c2ccc(F)cc21)c1ccccc1 (configuration not stated)	-0.8%	11.9%	-4.6%	?	66.0%
CCOc1ccccc1NC(=O)c1c(NCc2sccc2C)sc2c1CCC(C)C2 (configuration not stated)	7.2%	0.6%	14.7µM*	?	18.1%
Cc1ccc(C)c(NC(=O)Cn2nnc(C(=O)NCc3ccccc3Cl)c2N)c1	14.1µM*	7.4%	-3.8%	?	7.9%
Cc1ccc(-c2nnc(NC(=O)c3ccc4c(c3)OCCO4)o2)c(C)c1	2.0%	-14.8%	2.6%	?	25.1µM*
CCOc1ccc(CCNCc2c(C(=O)O)n(Cc3ccc(C)cc3)c3cc(OC)ccc23)cc1	0.1%	46.2%	11.7µM*	?	47.2%
CCN1CCN(C(c2cccc(F)c2)c2c(O)cc(C)n(Cc3ccco3)c2=O)CC1 (configuration not stated)	0.9%	-2.6%	10.7%	7.8%	9.7%
CCCc1nnc(NC(=O)c2nc(S(=O)(=O)Cc3ccc(C)cc3)ncc2Cl)s1	?	-13.5%	-18.0%	?	10µM*
O=C(CC(c1ccccc1)c1cc(Br)ccc1O)NCC1(c2ccccc2)CCCC1 (configuration not stated)	nt	?	-13.1%	nt	15.8µM*
O=C(Nc1ccc2c(c1)CCC2)c1ccc(F)cc1	nt	10µM*	nt	nt	-29.9%
CCOC(=O)c1c(-c2ccccc2)oc2ccc(NS(=O)(=O)c3ccc(OC)cc3)cc12	?	48.4%	?	-19.6%	51.1%
CCOC(=O)COc1ccc(/C=C(\C#N)c2nc3ccc(C)cc3[nH]2)cc1OC	8.91µM*	?	-6.4%	8.91µM*	?
Cc1ccc(Nc2nc(Nc3ccc(C)c(C)c3)nc(N3CCOCC3)n2)cc1C	?	-4.2%	1.04µM*	-0.3%	24.4%
Cc1ccc(C)c(N2CCN(CCCNC(=O)c3cnn(-c4ccc(F)cc4)c3C3CCN(C(=O)OC(C)(C)C)CC3)CC2)c1	?	22.1%	?	?	25.1µM*
CCOC(=O)N1CCc2c(sc3c2c(=O)n(-c2ccc(Cl)cc2)c(=O)n3CC(=O)Nc2ccccc2)C1	12.6µM*	0.2%	1.4%	?	5.4%
COc1ccccc1-c1cc(C(=O)Nc2cc(OC)c(OC)c(OC)c2)no1	?	9.2%	?	3.77µM*	-17.7%
Cc1nn(Cc2ccc(Cl)cc2Cl)c(C)c1NC(=O)CCl	nt	5.1%	nt	nt	12.6µM*
CCOC(=O)c1cccc(NC(=O)CSc2nc3cc4ccccc4cc3[nH]2)c1	-6.0%	-15.9%	-8.7%	-73.4%	?
CCOc1cccc2sc(N3CCN(C(=O)c4ccc5c(c4)CCCC5)CC3)nc12	-8.8%	-26.1%	2.6%	?	5.1%
Cc1ccccc1CCNC(=O)c1ccc2c(c1)nc1n2CCC(C)C1 (configuration not stated)	22.2%	10µM*	4.0%	?	?
O=C(CSC1=Nc2ccccc2N=C(c2ccc(F)cc2)C1)NCc1ccc(F)cc1	16.4%	-0.1%	-4.4%	?	-12.7%
SMILES	S16 F2sN tox	p53null 32C kill	pS6 MEF inh	PMP22 txn	p53null 39C kill
Cc1cccc(CSc2ccc3nnc(CCNS(=O)(=O)c4ccccc4)n3n2)c1	-22.1%	2.6%	1.1%	?	-14.2%
Cc1ccnc(NC(=O)/C=C/c2cccs2)c1	nt	10µM*	nt	nt	nt
CCOc1cc(CNCCSc2nnnn2C)cc(Cl)c1OCc1ccc(Cl)cc1	-12.5%	?	16.5µM*	?	11.2µM*
Cc1nn(-c2ccccc2)c2sc(C(=O)Nc3cccc(O)c3)cc12	?	9.7%	11.1%	?	25.1µM*
CN(C)CCNC(=O)C1CCN(c2ncnc3c2nc2n3CCCCC2)CC1	-1.6%	-7.5%	-2.2%	-15.9%	-10.4%
CCCSc1ncc(Cl)c(C(=O)N(Cc2ccccc2)c2ccc(OC)cc2)n1	-20.9%	24.6%	-12.9%	?	48.1%
COc1ccccc1Nc1nn2c(=O)c3ccc(C(=O)NC(C)c4ccccc4)cc3nc2s1 (configuration not stated)	6.1%	9.7%	-6.4%	-14.7%	29.1%
COc1ccc2cc(CNc3ccc(C)cc3)c(=O)n(CC(=O)Nc3ccc(C)cc3Cl)c2c1	-1.3%	0.7%	-5.3%	?	-10.7%
Cc1cccc2c1-c1sc(C(=O)Nc3ccccc3C(N)=O)cc1CO2	?	15.8µM*	-1.0%	?	?
Cc1ccc2nc(N(Cc3cccnc3)C(=O)CCS(=O)(=O)c3ccccc3)sc2c1	17.8µM*	-4.4%	-4.7%	?	8.4%
CCOc1ccc(CNC(=O)C2CCCCN2S(=O)(=O)c2ccc(F)cc2)cc1OC (configuration not stated)	-15.6%	-5.7%	1.2%	-0.3%	1.3%
CCc1cccc(-n2c(C)nc3c(cnn3-c3ccc(Cl)cc3)c2=O)c1	1.6%	17.6%	?	?	6.1%
CCN1C(=O)c2ccccc2Sc2ccc(NC(=O)Nc3cc(C)cc(C)c3)cc21	-0.2%	-3.0%	1.5%	?	10.3%
CC(=O)Nc1ccc(NC(=O)c2nc(S(=O)(=O)Cc3ccc(F)cc3)ncc2Cl)cc1	3.55µM*	-10.9%	5.21µM*	1.89µM*	-27.8%
COc1ccc(-n2cc(-c3ccc4c(c3)OCO4)n(CC(=O)Nc3cc(Cl)ccc3C)c2=O)cc1	?	15.8µM*	-12.7%	?	10µM*
CCc1ccc(NC(=O)c2ccc3c(O)c(S(=O)(=O)c4ccccc4)c(=O)[nH]c3c2)cc1	-3.3%	12.6µM*	-7.2%	16.5%	?
COc1ccc(/C=C(\C#N)c2nc(-c3cc4c(ccc5ccccc54)oc3=O)cs2)cc1O	?	-3.7%	3.5%	8.91µM*	6.2%
N#Cc1ccccc1Cn1c(=O)n(-c2cccc(C(F)(F)F)c2)c(=O)c2sccc21	18.3%	-5.7%	-2.7%	1.2%	-15.7%
Cc1cc(F)ccc1S(=O)(=O)NCC(c1ccco1)S(=O)(=O)c1cccs1 (configuration not stated)	15.8µM*	6.0%	0.7%	?	15.6%
COc1ccc(C2Oc3nc(SC)nnc3-c3ccccc3N2C(C)=O)cc1 (configuration not stated)	0.7%	6.8%	8.7%	?	?
